Laboratory results as given in PubChem BioAssay (EPA / NIEHS).
Calls of active or inactive are those of the source. The calls were made as follows: active = hit-call score of the fitted dose curve at least 0.9, where 1 is the maximum; inactive = score below 0.9.

assay: BSK_SAg_Proliferation: Cell Proliferation Assessment in the BioMAP Diversity Plus: SAg Assay (AID 2283095); details: primary human HUVEC with PBMC
Experimental: BSK_SAg is a cell-based, multiplexed-readout assay that uses umbilical vein endothelium and peripheral blood mononuclear cells, a human vascular primary cell co-culture, with measurements taken at 24 hours after chemical dosing in a 96-well plate.BSK_SAg_Proliferation is an assay component in the BSK_SAg assay. It measures protein content, a form of viability reporter, as detected with absorbance signals by Sulforhodamine staining technology. Data from the assay component BSK_SAg_Proliferation was analyzed into 1 assay endpoint. This assay endpoint, BSK_SAg_Proliferation, was analyzed with bidirectional fitting relative to DMSO as the negative control and baseline of activity. Using a type of viability reporter, measures of total protein for gain or loss-of-signal activity can be used to understand the viability at the cellular-level. Furthermore, this assay endpoint can be referred to as a secondary readout, because this assay has produced multiple assay endpoints where this one serves a viability function. To generalize the intended target to other relatable targets, this assay endpoint is annotated to the cell cycle intended target family, where the subfamily is proliferation.
The levels of cell surface (or secreted, indicated by the prefix "s") biomarker endpoints were measured by ELISA. Overt cytotoxicity to cells in confluent adherent cultures (all systems other than the BT system) was assessed by measuring total protein levels using sulforhodamine B (SRB) staining in parallel cultures at the time of biomarker measurements, indicated as SRB endpoints. For proliferation assays for adherent cell types, individual cell types are cultured at sub-confluence and relative cell numbers quantified by SRB staining at time points optimized for each system (48 h: 3C and CASM3C systems; 72 h: BT and HDF3CGF systems; 96 h: SAg system). SRB was performed by staining cells with 0.1% SRB after fixation with 10% TCA and reading wells at 560 nm.Viability and proliferation of PBMC (T cells) was quantified by Alamar Blue reduction for the SAg and BT systems. For PBMC viability (referred to as PBMC Cytotoxicity within the assay endpoint names), cells were plated (75,000/well in a 96-well plate) and then chemical samples added for 1 h before addition of activators, SEB and TSST-1 (20 ng/mL final concentration each). Cells were incubated for 90 h. Then, Alamar Blue (20 uL/well) (Invitrogen, Cat DAL1100) was added for 6 h, and the plates were read with a fluorescence microplate reader at 546/580 nm (excitation/emission). For PBMC proliferation, cells were plated and activated as above but incubated for only 16 h prior to addition of Alamar Blue. Plates were read after 6 h.

Row | SMILES | outcome | AC50
1 | CCCCCCCCCC | inactive | 
2 | O=C(NO)C1(NS(=O)(=O)c2ccc(Oc3ccc(F)cc3)cc2)CCOCC1 | inactive | 
3 | CCCC(CCC)C(=O)O | inactive | 
4 | O=S1(=O)CCCO1 | inactive | 
5 | COS(C)(=O)=O | inactive | 
6 | S=P(N1CC1)(N1CC1)N1CC1 |  | 4.15 µM (active)
7 | CCCCN1C(=O)[C@@H]([C@H](O)C2CCCCC2)NC(=O)C12CCN(Cc1ccc(Oc3ccc(C(=O)O)cc3)cc1)CC2 | inactive | 
8 | Cc1nccn1-c1ccc(Sc2cccc(C3(C(N)=O)CCOCC3)c2)cc1 |  | 5.48 µM (active)
9 | NC(N)=O | inactive | 
10 | Cn1cc[nH]c1=S | inactive | 
11 | OC(O)(C(F)C(O)(O)C(F)(F)F)C(F)(F)F |  | 30 µM (active)
12 | O=C(O)c1cccc(C(=O)O)c1 | inactive | 
13 | OCCC(F)(F)C(F)(F)C(F)(F)C(F)(F)F | inactive | 
14 | CCOc1ccc2[nH]cc(C(=O)NCc3ccccc3)c(=O)c2n1 | inactive | 
15 | CCc1ccc(O)c(C(C)(C)C)c1 |  | 33 µM (active)
16 | CCN(CC)C(=S)SSC(=S)N(CC)CC |  | 6.07 µM (active)
17 | C=CCc1cc(S(=O)(=O)c2ccc(O)c(CC=C)c2)ccc1O |  | 17.1 µM (active)
18 | O=C(O)c1cccc(C[C@@H]2COc3ccc(OCc4nc5cc(F)ccc5s4)cc3[C@@H]2O)c1 | inactive | 
19 | CC(C)CCCCCCOC(=O)C1CCCCC1C(=O)OCCCCCCC(C)C (stereo not given) | inactive | 
20 | c1ccc2ncccc2c1 | inactive | 

Row | SMILES | outcome | AC50
21 | COc1cc(C(C)C)c2c(c1)S(=O)(=O)N(COc1cc(=O)n3cccc(OCCN4CCCCC4)c3n1)C2=O |  | 7.69 µM (active)
22 | O=S(=O)(O)c1ccc(N=Nc2c(O)ccc3cc(S(=O)(=O)O)ccc23)cc1 | inactive | 
23 | CCOC(N)=O | inactive | 
24 | C[C@@H](Oc1ccc(CNC(=O)c2cccnc2Oc2ccc3c(c2)OCO3)c(F)c1)C(=O)O | inactive | 
25 | CC1(C)C(=O)N(Cl)C(=O)N1Cl | inactive | 
26 | CCCCCOC(C)=O |  | 15.1 µM (active)
27 | CC(=O)c1ccccc1 | inactive | 
28 | c1ccc2cc3ccccc3cc2c1 | inactive | 
29 | CC(C)c1nnc2ccc(-c3ocnc3-c3cc(F)ccc3F)cn12 |  | 12.8 µM (active)
30 | FC(F)=C(F)C(F)(F)C(F)(F)C(F)(F)C(F)(F)C(F)(F)C(F)(F)F | inactive | 
31 | OC(Cn1cncn1)(Cn1cncn1)c1ccc(F)cc1F | inactive | 
32 | Cc1ccc(S(=O)(=O)NC(=O)NN2CCCCCC2)cc1 | inactive | 
33 | OCC(CO)(CO)CO | inactive | 
34 | C[C@]12C=CC(=O)C=C1CC[C@H]1[C@@H]3C[C@@H](O)[C@](O)(C(=O)CO)[C@@]3(C)C[C@H](O)[C@@]12F | inactive | 
35 | COc1cc2c(c(OC)c1OC)-c1ccc(OC)c(=O)cc1[C@@H](NC(C)=O)CC2 |  | 0.34 µM (active)
36 | NCC(F)(F)C(F)(F)C(F)(F)C(F)(F)F | inactive | 
37 | Cc1cccc(O)c1C | inactive | 
38 | Cc1ncc([C@@H](CCCCCCc2ccc3c(n2)NCCC3)CC(=O)O)cn1 | inactive | 
39 | Nc1ccn([C@@H]2O[C@H](CO)[C@@H](O)[C@@H]2O)c(=O)n1 |  | 14.1 µM (active)
40 | CCCCCCCC/C=C\CCCCCCCC(=O)OC[C@@H](O)[C@H]1OC[C@H](O)[C@H]1O | inactive | 
